Results as given in PubChem BioAssay (EPA / NIEHS).
Results filed as inconclusive are left out. Activity calls are given as the source filed them. Rule for the calls: active = hit-call score of the fitted dose curve at least 0.9, where 1 is the maximum; inconclusive = response in the unintended direction; inactive = score below 0.9.

Read-out: Cytochrome P450 2C19 (Homo sapiens) (UniProt P33261)
Experiment: CLD_CYP2C19_6hr: CellzDirect (CLD) Gene Expression Assay for xenobiotic metabolism (CYP2C19) at 6 hours (AID 2283678)
Method: CLD_6hr is a cell-based, multiplexed-readout assay that uses hepatocyte, a human liver primary cell, with measurements taken at 6 hours after chemical dosing in a 96-well plate.CLD_CYP2C19_6hr is one of 16 assay component(s) measured or calculated from the CLD_6hr assay. It is designed to make measurements of mRNA induction, a form of inducible reporter, as detected with chemiluminescence signals by Quantitative Nuclease Protection Assay (qNPA) technology.Data from the assay component CLD_CYP2C19_6hr was analyzed at the endpoint, CLD_CYP2C19_6hr, in the positive analysis fitting direction relative to DMSO as the negative control and baseline of activity. Using a type of inducible reporter, gain-of-signal activity can be used to understand changes in the reporter gene as they relate to the gene CYP2C19. Furthermore, this assay endpoint can be referred to as a primary readout. To generalize the intended target to other relatable targets, this assay endpoint is annotated to the cyp intended target family, where subfamily is xenobiotic metabolism.
Human hepatocyte cultures were treated daily for two consecutive days with fresh dosing solutions containing appropriate concentrations of the 320 ToxCast chemicals (chemical identities were blinded to CellzDirect and other ToxCast collaborators), vehicle control (0.2% DMSO), and positive control inducers as summarized in Table 1. Due to the large number of treatment groups and chemicals examined, the ToxCast chemicals were divided into two groups (spanning two independent cultures of hepatocytes from separate donor preparations (Hu778: ToxCast plates 1 and 2; Hu776: ToxCast plates 3 and 4). Each preparation of human hepatocyte cultures was treated with respective vehicle control, medium only control, set of six positive controls/reference chemicals for the five hepatic receptor pathways, and a subset of eight of the ToxCast chemicals (indoxacarb, pyrithiobac-sodium, norflurazon, cyhalofop-butyl, methomyl, thiram, acetochlor, and propiconazole). These replicate data, coupled with internal replicates designed within the blinded ToxCast chemical library, provided additional data to evaluate interindividual differences between hepatocyte preparations and their potential impact on chemical profiles.Cell morphology and integrity were evaluated using phase-contrast microscopy as an indicator of hepatocyte cell health (Tyson & Green, 1987). Cultures for each treatment group (i.e., media, vehicle [0.2% DMSO], positive control inducers [multiple concentrations], and the ToxCast chemicals [multiple concentrations]) were observed and cell morphology was assessed relative to vehicle control cultures at each harvest time point (0, 6, 24, or 48 h). […] Images were evaluated at the conclusion of the study to assess changes in cell integrity and account for the effects of chemical exposure on uncharacteristic changes in concentration-dependent gene expression profiles. The results from these determinations of apparent cytotoxicity were annotated (yes/no) alongside the corresponding qNPA data for reference.At the conclusion of each treatment period, hepatocyte cultures (96-well) were washed with 1 volume of HBSS, lysed by addition of 25 ul ArrayPlate lysis buffer (HTG, Tucson, AZ), and 70 ul/well of Denaturation Oil, denatured by incubation at 95C for 10 min, and frozen at approximately -70C until analysis by nuclease protection assay (qNPA) (Roberts et al., 2007). For qNPA analysis, cell lysates were thawed at 50C for approximately 30 min, qNPA probes were added, and samples were incubated at 95C for 10 min to begin the detection process by denaturing the target RNA, dissociating the duplexes and secondary structure hybridization. At the conclusion of the hybridization period, S1 nuclease reagent was added to each sample to digest all nonprotected nucleotides at 50C for 60-90 min. […]

Chain of Cytochrome P450 2C19 (Homo sapiens) (P33261 whole entry, looked up): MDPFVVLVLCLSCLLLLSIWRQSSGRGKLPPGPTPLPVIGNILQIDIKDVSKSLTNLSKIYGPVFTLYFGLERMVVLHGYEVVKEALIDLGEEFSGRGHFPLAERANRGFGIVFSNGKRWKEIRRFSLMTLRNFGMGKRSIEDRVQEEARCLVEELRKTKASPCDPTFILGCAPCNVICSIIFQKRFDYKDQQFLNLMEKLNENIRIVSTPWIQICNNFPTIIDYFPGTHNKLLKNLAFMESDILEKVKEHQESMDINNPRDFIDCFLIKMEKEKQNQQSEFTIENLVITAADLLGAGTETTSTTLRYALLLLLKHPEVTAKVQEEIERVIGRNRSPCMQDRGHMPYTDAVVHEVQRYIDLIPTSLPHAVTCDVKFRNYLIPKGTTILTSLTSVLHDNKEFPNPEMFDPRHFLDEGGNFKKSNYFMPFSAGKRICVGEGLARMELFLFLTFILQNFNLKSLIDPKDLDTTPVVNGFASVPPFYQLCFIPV

SMILES	outcome
COP(N)(=O)SC (configuration not stated)	inactive
COC(=O)C(C)Oc1ccc(Oc2ccc(Cl)cc2Cl)cc1 (configuration not stated)	inactive
O=C(O)c1nc(Cl)ccc1Cl	inactive
Cc1cc(Cl)ccc1OCC(=O)O	inactive
CCc1nn(C)c(C(=O)NCc2ccc(C(C)(C)C)cc2)c1Cl	inactive
CCCCOC(=O)c1ccccc1C(=O)OCCCC	inactive
COc1nc(C)nc(NC(=O)NS(=O)(=O)c2ccccc2CCC(F)(F)F)n1	inactive
CNC(=S)S	inactive
CCCCNC(=O)n1c(NC(=O)OC)nc2ccccc21	inactive
COC(=O)N(OC)c1ccccc1COc1ccn(-c2ccc(Cl)cc2)n1	inactive
COc1cnc(OC)n2nc(NS(=O)(=O)c3c(OCC(F)F)cccc3C(F)(F)F)nc12	inactive
Cc1ccc(-c2c(Cl)nc(C#N)n2S(=O)(=O)N(C)C)cc1	inactive
CCOC(=O)C(Cl)Cc1cc(-n2nc(C)n(C(F)F)c2=O)c(F)cc1Cl (configuration not stated)	inactive
CCOP(=S)(OCC)SCn1c(=O)oc2cc(Cl)ccc21	inactive
CCON=C(CC)C1=C(O)CC(c2c(C)cc(C)cc2C)CC1=O (configuration not stated)	inactive
COC(=O)c1ccccc1C(=O)OC	inactive
O=C(O)COc1nc(Cl)c(Cl)cc1Cl	inactive
CS/C(C)=N/OC(=O)N(C)SN(C)C(=O)O/N=C(\C)SC	inactive
COc1nc(NC(C)C)nc(NC(C)C)n1	inactive
CC(C)C1(C)N=C(c2nc3ccccc3cc2C(=O)O)NC1=O (configuration not stated)	inactive
COc1nc(C)nc(NC(=O)NS(=O)(=O)c2ccccc2Cl)n1	inactive
CCNc1nc(Cl)nc(NC(C)C)n1	inactive
